# Source: PubChem (National Center for Advancing Translational Sciences (NCATS))
# Sm TGR block: S. mansoni TGR enzyme inhibition. 360,000 compounds, 3% hits. Potency, µM (series often up to 114 µM), without a hit: top-dose activity change, negative = inhibition, most hits filed as inhibitors. Q962Y6. purified TGR, DTNB reduction, TNB absorbance 405 nm; further: potency means the concentration at half of the fitted maximal effect; on the % scale 0 is the no-effect control and ±100 the full control effect; nearly all actives have a fitted effect of over 60% in size
#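 Kinetic colorimetric format: TGR-catalysed, NADPH-driven DTNB reduction monitored via TNB absorbance. Enzyme dispensed at 20 nM; compound exposure 15 min at room temperature before reaction start.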
# Cycloheximide cs: counter-screen for Shiga toxin inhibitors: cycloheximide protein synthesis inhibition | cell reporter, cycloheximide protein synthesis inhibition counterscreen | max response, % | 300,000 compounds, 12% hits | AID 2314; in the data active means max response mostly above about 13%, no sharp cut-off; inactive means mostly below about 14%; further: read at 38.3 µM for the half of the compounds with a filed dose; 0% is about no effect
# FBPA Giardia inh: Giardia lamblia aldolase inhibition; purified Giardia FBPA; Potency, µM (doses to about 59.6 µM), for the others: top-dose activity, negative = inhibition, usual class: inhibitors; A8B2U2; 290,000 compounds, 0.71% hits; further: potency means the concentration at half of the fitted maximal effect; on the % scale 0 is the no-effect control and ±100 the full control effect; nearly all actives have a fitted effect of over 55% in size
# Target sequence (A8B2U2 whole entry, looked up): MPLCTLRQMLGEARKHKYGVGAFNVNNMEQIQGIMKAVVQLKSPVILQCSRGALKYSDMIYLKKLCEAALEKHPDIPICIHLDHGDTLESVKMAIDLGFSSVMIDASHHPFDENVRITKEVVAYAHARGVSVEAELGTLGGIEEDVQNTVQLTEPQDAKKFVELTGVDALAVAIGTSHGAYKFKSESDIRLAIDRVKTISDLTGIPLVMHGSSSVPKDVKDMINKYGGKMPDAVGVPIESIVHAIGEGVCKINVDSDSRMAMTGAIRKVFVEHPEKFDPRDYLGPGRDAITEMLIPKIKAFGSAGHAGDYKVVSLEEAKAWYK
#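 Giardia FBPA (40 nM reagent) was preincubated 10 min at RT with compound (up to 57.5 uM final), then substrate plus GAPDH/TPI/NAD/arsenate coupling system with diaphorase/resazurin was added; resorufin fluorescence (525/598 nm) was read after 20 min.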
# LmPK inh: LmPK (Leishmania mexicana) enzyme inhibition | Q27686 | purified LmPK, Kinase-Glo ATP luminescence, 1 h | Potency, µM (doses to about 57.5 µM), without a hit: top-dose activity change, negative = inhibition, usual class: inhibitors | 290,000 compounds, 0.37% hits; further: potency means the concentration at half of the fitted maximal effect; on the % scale 0 is the no-effect control and ±100 the full control effect
#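 Pyruvate kinase activity monitored as ATP production (luciferase luminescence). Conditions: 0.1 nM enzyme, 0.5 mM PEP, 0.1 mM ADP, 1 h, RT; normalized against uninhibited and no-enzyme wells.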
# Shiga toxin inh: blocks Shiga toxin action in Vero cells. Vero cells, Shiga toxin protein synthesis inhibition reporter. inhibition, % at 38.7 µM. 290,000 compounds, 9.2% hits; in the data active means inhibition mostly above about 28%, no sharp cut-off; inactive means mostly below about 43%; further: 0% is about no effect
# Tb PYK inh: inhibitors of Trypanosoma brucei pyruvate kinase | Q57TT1 | TbPYK enzyme, Kinase-Glo Plus ATP luminescence, 45 min | Potency, µM (series often up to 76.8 µM), without a hit: at the highest dose activity, negative = inhibition, most hits filed as inhibitors | 410,000 compounds, 0.12% hits; further: potency means the concentration at half of the fitted maximal effect; on the % scale 0 is the no-effect control and ±100 the full control effect; nearly all actives have a fitted effect of over 50% in size
#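 Readout: single end-point luminescence (Kinase-Glo Plus, 10 min). Reaction conditions were TbPYK/substrate plus 130 uM ADP, 45 min at RT, pH 7.2 TEA buffer. No-enzyme wells served as controls, and data were normalized before concentration-response fitting.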
# The depositor's hits bear a star; ? = inconclusive; / = no result given; [ ] = dose if it differs, or a comment. Only a selection was taken, and hits are over-represented in it overall. Unless noted, the call rests on the fitted dose curve; in most records, active means well fitted curve in the direction sought with a large enough effect; inconclusive means small, poorly fitted or top-dose-only effect, or another doubt; inactive means no such curve, though single readings can be large; an effect the other way counts as inactive or inconclusive.
SMILES,Sm TGR block,Cycloheximide cs,FBPA Giardia inh,LmPK inh,Shiga toxin inh,Tb PYK inh
COc1ccc(C(c2nnnn2Cc2ccccc2)N2CCN(C(=O)c3ccco3)CC2)cc1 (configuration not stated),?,28*,-4%,-2%,-3,3%
O=C(Nc1ccc(NC(=O)c2ccco2)c(Cl)c1)c1ccccc1,1%,47*,-1%,-18%,79*,3%
CC(NC(=O)c1cnc2ccccc2n1)c1ccccc1 (configuration not stated),-13%,23*,-15%,-1%,41,2%
COc1ccc(NC(C)=O)cc1S(=O)(=O)N1CCN(Cc2cccs2)CC1,2%,/,/,/,/,2%
COc1cc(OC)cc(-c2nc(-c3ccc(Br)cc3)no2)c1,1%,7,-2%,1%,7,-8%
O=C(COc1ccccc1)Nc1ccc(-c2nnc(-c3ccco3)o2)cc1,4%,-4,2%,-9%,2,-12%
Cc1cccc(CN2CCN(C3CN(C4CCCCC4)S(=O)(=O)C3)CC2)c1 (configuration not stated),/,/,/,/,/,0%
Cc1ccc2c(=O)cc(C(=O)Nc3ccc(S(=O)(=O)Nc4nc(C)cc(C)n4)cc3)oc2c1,3%,/,/,/,/,2%
CCOc1ccc(NC(=O)N(c2ccccc2)c2ccccc2)cc1,12%,-4,9%,-11%,-4,0%
CC(=O)Nc1cccc(N/C=C(\C=O)c2nc3ccccc3o2)c1,-7%,29*,-14%,1%,36*,1%
O=C(Nc1ccc(NC(=O)C2CCCCC2)nc1)c1cccs1,/,35*,1%,0%,65*,-4%
CCc1nc2cccnc2n1-c1ccc(CC(=O)Nc2ccccc2Cl)cc1,-7%,/,/,/,/,-4%[15.4 µM]
CCOC(=O)c1ccc(COC(=O)c2cc3ccccc3oc2=O)o1,-6%,28*,0%,6%,40,2%
CCC(=O)NC(=S)Nc1ccc(NC(=O)c2ccc(Br)o2)cc1,-31%,16,-5%,2%,112*,-4%
COc1cc2c(C#N)c(N3CCCCC3)nc(N)c2c(N)n1,-15%,17,2.2µM*,-7%,-2,2%
Cc1cccc(NC(=O)NCc2ccc3c(c2)OCO3)c1,2%,39*,2%,-2%,79*,/
CCN(CC)CCCNC(=O)c1ccc(-c2nc(CN3CCc4ccccc43)c(C)o2)cc1,-1%,/,/,/,/,-5%
CSc1nsc(SCC(=O)Nc2ccc(OC(C)=O)cc2)n1,5%,27*,-6%,7%,58,25%
Cc1ccc2c(CC(=O)Nc3ccc(N4CCN(C)CC4)cc3C)coc2c1,0%,18*,3%,-3%,47,-1%
CCOc1ccccc1N1CCN(C(=O)c2ccc(OCC(=O)N3CCOCC3)c(OC)c2)CC1,-19%,-2,-10%,-12%,-5,4%
CSc1nnc(NC(=O)c2nc(S(=O)(=O)Cc3cccc(C)c3)ncc2Cl)s1,20µM*,62*,/,-8%,104*,-6%
Oc1ccc(O)c(C=NNC(=S)NC2CC3CC2C2C=CCC32)c1 (configuration not stated),/,/,/,/,/,0%
C=C(C)C(=O)Nc1nnc(-c2cccs2)s1,3%,21*,2%,-11%,81*,0%
CC(OC(=O)c1ccc(-c2ccc(O)cc2)cc1)C(=O)NC1CCCCC1C (configuration not stated),2%,/,/,/,/,1%
COc1ccc(SCC(Cc2ccccc2)N2CCN(CCc3ccccc3)CCC2=O)cc1 (configuration not stated),/,1,-4%,/,-2,/
SMILES,Sm TGR block,Cycloheximide cs,FBPA Giardia inh,LmPK inh,Shiga toxin inh,Tb PYK inh
CC(C)Oc1ccc(CN2CCc3nc(Nc4ccc5c(c4)OCCO5)ncc3C2)cc1,1%,/,/,/,/,3%
COc1ccc(CNC(=O)c2ccc3nc(CCc4ccccc4)oc3c2)c(OC)c1,6%,/,/,/,/,-3%
CN(C)S(=O)(=O)c1ccc(NC(=O)c2ccc3ncsc3c2)cc1,0%,22,-4%,-8%,62*,1%
CCOC(=O)c1ccccc1NC(=O)CSc1nnc(CC)n2c1cc1occc12,0%,/,/,/,/,-7%
CCCCOC(=O)c1ccc(OC(=O)N2CCOCC2)cc1,73%,29*,15%,-3%,33,2%
COc1ccc(CN2CCn3ncc(C(=O)Nc4cccc(C)c4)c3C2=O)cc1,6%,16*,9%,5%,68,-2%
CN1C(=O)C(=Cc2ccc(N3CCCCCC3)o2)C(=O)N(C)C1=S,35µM*,3,-7%,-17%,-2,?
CCN(CC)S(=O)(=O)c1cc([N+](=O)[O-])ccc1NNC(=O)Nc1ccc(Cl)c(Cl)c1,-13%,6,-6%,-2%,-14,5%
COc1ccc(Cc2nc3ccccc3c(=O)n2N)cc1OC,/,/,/,/,/,3%
O=C1c2ccccc2N2C(=O)c3ccccc3C2N1Cc1ccco1 (configuration not stated),14µM*,-1,14%,3%,-11,-1%
CCOC(=O)c1ccc2[nH]c(CSc3nnc(-c4cccc(F)c4)n3C)cc(=O)c2c1,0%,/,/,/,/,2%
O=C(COc1ccccc1Cl)Nc1nc(-c2ccc(F)cc2)ns1,-2%,/,/,/,/,2%
COc1ccccc1N1CCN(Cc2cc(=O)oc3cc(C)cc(C)c23)CC1,/,/,/,/,/,-10%
C[C@@H]1O[C@H](O[C@@H]2[C@@H](Oc3cc(O)c4c(c3)O[C@H](c3ccc(O)cc3)CC4=O)O[C@@H](CO)[C@@H](O)[C@H]2O)[C@@H](O)[C@H](O)[C@@H]1O,/,/,1%[21.7 µM],/,/,/
CCOC(=O)c1c(NC(=O)CSc2cn(CCNC(=O)c3ccccc3F)c3ccccc23)sc2c1CCC2,4%,/,/,/,/,1%
Nc1[nH]c(C(=O)c2ccccc2)c(-c2ccccc2Br)c1C(=O)NCc1ccc(-c2ccccc2)cc1,/,/,/,/,/,3%
CSc1ccc(CCNC(=O)C2=C(C)C(=O)OC23CCCCC3)cc1,9%,/,/,/,/,3%
CN(CCc1cnn(C)c1)Cc1cn[nH]c1-c1ccc(-c2ccccc2)cc1,-10%[57.1 µM],17*,5%,3%,43*,0%
CCCCNc1c(CCc2ccccc2)nc2nc(C)cc(C)n12,/,/,/,/,/,1%
COc1cc(C(=O)OC(COCCC(C)C)CN2CCOCC2)cc(OC)c1OC (configuration not stated),/,/,/,/,/,6%
COc1ccccc1NC(=O)NNC(=O)c1cc2ccccc2cc1O,-34%,26*,-15%,-4%,101*,-12%
COc1ccc(N2CSC3=C(C#N)C(c4cc(OC)c(OC)cc4OC)CC(=O)N3C2)c(OC)c1 (configuration not stated),6.3µM*,-1,2µM*,-17%,33,8.9µM*
CC(C)(C)C1=NN(C(=O)c2ccccc2)C(O)(C(C)(C)C)C1 (configuration not stated),9%,13*,0%,-4%,34*,-6%
CC(C)(C)S(=O)N1Cc2cc(CO)cc(CCO)c2[C@H]1CCO (some centres not stated),/,/,/,/,/,-1%
CCOC(=O)C1(C)CCCN1C(=O)c1ccc(N(C)C)cc1 (configuration not stated),/,/,/,/,/,-9%
COc1ccc(NC(=O)c2cccc(NC(=O)C(C)C)c2)c([N+](=O)[O-])c1,-3%,22*,9%,-1%,22*,9%
CCOc1cc(C(C(=O)NCC2CCCO2)N(C(=O)Cn2nnc3ccccc32)c2ccc(NC(C)=O)cc2)ccc1O (configuration not stated),22µM*,-4,/,-2%,-8,-8%
Cc1ccc(NC(=O)c2cc(C)nc3ccccc23)cc1,5%,2,13%,-4%,-16,-2%
COC(=O)c1c(C)[nH]c(O)c1C=Nc1ccc(C(C)C)cc1,-25%,22*,-25%,2%,39*,-12%
COc1ccc(C(=O)N(Cc2ccc(N(C)C)cc2)Cc2ccco2)cc1Cl,13%,/,/,/,/,-1%
